# Source: PubChem BioAssay AID1259420 (Broad Institute, 2018)
# Values joined by “and” are separate entries in the source; they are usually repeats but may differ in a detail not shown here. Equal values may be shown once. Hit rate of the full screen: of about 1,000 compounds, about 250 (25%) were called active. Another 31% or so got no clear call; they are omitted. These entries were drawn from the full list. Potency and affinity values are given separately. Values without a mark were called inactive. How the calls were made is not given here.
# Test: T. gondii intracellular growth, IFN-gamma absent, dose response, cell-based (AID 1259420);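 further: host cells were HeLa; final incubation lasted 72 hours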
# Conditions: Toxoplasma gondii growth in host cells, no IFN-gamma
structure (smiles),measurement,setting,value
Cc1ccccc1S(=O)(=O)N1CCCCN2[C@H](CO)[C@H](c3ccc(C#CCN(C)C)cc3)[C@@H]2C1,max activity,at 19.5 µM unless noted,-9.35% [at 10 µM]
Cc1ccccc1-c1ccc(C2[C@@H]3CN(C(=O)C4CCOCC4)C[C@H]2N3)cc1 (some centres undefined),max activity,at 0.6 µM,-10.3%
same,max activity,at 5 µM,-5.78%
C1=C(c2ccccc2)CC(c2ccccc2)=NN=C1c1ccccc1,max activity,at 19.5 µM unless noted,-9.17% [at 10 µM]
COc1cccc(S(=O)(=O)N2CCCCN3[C@@H](CO)[C@H](c4ccc(C#CCC(C)C)cc4)[C@@H]3C2)c1,max activity,at 19.5 µM unless noted,-27.2% [at 0.3 µM]
O=S(=O)(c1ccccc1)N1CCCCN2[C@@H](CO)[C@@H](c3ccc(C#CC4CCCC4)cc3)[C@@H]2C1,max activity,at 19.5 µM unless noted,18.8% [at 10 µM]
COc1cccc(S(=O)(=O)N2CCCCN3[C@H](C2)[C@@H](c2ccc(C#CCC(C)C)cc2)[C@@H]3CO)c1,max activity,at 19.5 µM unless noted,-34.5% and -29.4%
COc1cccc(S(=O)(=O)N2CCCCN3[C@H](CO)[C@@H](c4ccc(C#CCC(C)C)cc4)[C@@H]3C2)c1,max activity,at 19.5 µM unless noted,-24.9% [at 0.038 µM]
O=S(=O)(c1ccccc1)N1CCCCN2[C@H](C1)[C@@H](c1ccc(C#CC3CCCC3)cc1)[C@@H]2CO,max activity,at 19.5 µM unless noted,22.5%
COc1cccc(S(=O)(=O)N2CCCCN3[C@H](CO)[C@H](c4ccc(C#CCC(C)C)cc4)[C@@H]3C2)c1,max activity,at 0.038 µM,-25.2%
same,max activity,at 19.5 µM,-36.4%
O=S(=O)(c1ccccc1)N1CCCCN2[C@H](CO)[C@@H](c3ccc(C#CC4CCCC4)cc3)[C@@H]2C1,max activity,at 19.5 µM unless noted,39.2%
CNCCCC12CCC(c3ccccc31)c1ccccc12,max activity,at 19.5 µM unless noted,17.3%
CCC(=O)N1CC(=O)N2[C@H](C1)[C@H](c1ccc(C#CCC(C)C)cc1)[C@@H]2CO,max activity,at 19.5 µM unless noted,-9.55% [at 5 µM]
O=C(NC1CCCC1)N1CC(=O)N2[C@H](CO)[C@H](c3ccc(C4=CCCCC4)cc3)[C@@H]2C1,max activity,at 19.5 µM unless noted,10.5% [at 0.6 µM]
CS(=O)(=O)N1CC(=O)N2[C@H](CO)[C@@H](c3ccc(C#CCC4CCCC4)cc3)[C@H]2C1,max activity,at 19.5 µM unless noted,17.7% [at 21 µM]
COC(=O)C[C@H]1CC[C@@H]2[C@@H](COc3ccc(NC(=O)Nc4cccc(C#N)c4)cc3C(=O)N2C)O1,max activity,at 19.5 µM unless noted,32.3% and 6.8%
CC=Cc1ccc2n(c1=O)C[C@H]1[C@H](CO)[C@@H](C(=O)Nc3ccc(-c4ccccc4)cc3)[C@@H]2N1C(=O)CC (mixture of isomers),max activity,at 19.5 µM unless noted,-8.34%
CC(=O)NC1=NN(C(C)=O)C(C)(c2ccccc2)S1 (centres undefined),max activity,at 19.5 µM unless noted,5.61% [at 0.16 µM]
COc1ccccc1C#Cc1ccc([C@H]2[C@H](CO)N3CCCCN(C(=O)C4CCC4)C[C@@H]23)cc1,max activity,at 10 µM,11.5%
same,max activity,at 19.5 µM,-7.69%
CN(C)CCNC(=O)c1ccc2onc(-c3coc(C4CC4)n3)c2c1,max activity,at 19.5 µM unless noted,24.6%
COc1ccccc1Cn1ncc2c1CCCC2NC(=O)c1cc(-c2cccs2)no1 (centres undefined),max activity,at 19.5 µM unless noted,11.7% [at 1.2 µM]
O=C(C1CCOCC1)N1CC(=O)N2[C@H](C1)[C@@H](c1ccc(/C=C/c3ccccc3)cc1)[C@@H]2CO,max activity,at 19.5 µM unless noted,10.5% [at 0.6 µM]
O=C(C1CCC1)N1CC(=O)N2[C@H](CO)[C@H](c3ccc(Br)cc3)[C@H]2C1,max activity,at 19.5 µM unless noted,-11.4% [at 10 µM]
Cc1nc(Cn2cnc(-c3nc(C(=O)NCc4cc(F)cc(F)c4)c4ccccn34)c2)cs1,max activity,at 19.5 µM unless noted,15.4%
COC(=O)c1sccc1S(=O)(=O)N[C@@H]1CC[C@@H](N)C1,max activity,at 19.5 µM unless noted,-5.2%
CN(c1ccccc1)c1ccc2ccc(C(=O)N3CCCC3)cn12,max activity,at 19.5 µM unless noted,-21% [at 0.16 µM]
O=C(c1ccc(F)cc1)N1c2ccccc2Sc2ccc(C(F)(F)F)cc21,max activity,at 19.5 µM unless noted,12.1% [at 10 µM]
O=C(NC1CCCC1)N1CCCCN2[C@@H](CO)[C@@H](c3ccc(-c4cccnc4)cc3)[C@@H]2C1,max activity,at 19.5 µM unless noted,-13.7% [at 2.6 µM]
CCc1ccc(S(=O)(=O)N2CCC3(CCC(C(=O)N4CCCC4)O3)CC2)cc1 (centres undefined),max activity,at 19.5 µM unless noted,-11.2% [at 1.2 µM]
CN1C(=O)c2cc(NC(=O)Cc3cccs3)ccc2OC[C@@H]2O[C@H](CC(=O)N[C@H]3CCN(Cc4ccccc4)C3)CC[C@@H]21,max activity,at 19.5 µM unless noted,35.3% and 9.67%
CN1C(=O)c2cc(NC(=O)Cc3cccs3)ccc2OC[C@@H]2O[C@H](CC(=O)NCC3CCCCC3)CC[C@@H]21,max activity,at 19.5 µM unless noted,9.14% [at 0.6 µM]
CN1C(=O)c2cc(NC(=O)Cc3cccs3)ccc2OC[C@@H]2O[C@H](CC(=O)N[C@@H]3CCN(Cc4ccccc4)C3)CC[C@@H]21,max activity,at 19.5 µM unless noted,32%
